Laboratory results from ChEMBL document CHEMBL3988442, “University of Dundee, Small-Polar-MMV Screening Library” (2021).
For some of these results: Entries with a potency or affinity are not part of this list.

Columns and labels:
Set-up in all cases: scale not given: direction of the effect not stated beside the values
[1] = target: Protein translocase subunit SecA (Escherichia coli (strain K12)) (UniProt P10408); test: Assay to Identify E. coli SecA ATPase Inhibitors; type: functional; conditions: 30 µM
Sequence of Protein translocase subunit SecA (Escherichia coli (strain K12)) (P10408 whole entry): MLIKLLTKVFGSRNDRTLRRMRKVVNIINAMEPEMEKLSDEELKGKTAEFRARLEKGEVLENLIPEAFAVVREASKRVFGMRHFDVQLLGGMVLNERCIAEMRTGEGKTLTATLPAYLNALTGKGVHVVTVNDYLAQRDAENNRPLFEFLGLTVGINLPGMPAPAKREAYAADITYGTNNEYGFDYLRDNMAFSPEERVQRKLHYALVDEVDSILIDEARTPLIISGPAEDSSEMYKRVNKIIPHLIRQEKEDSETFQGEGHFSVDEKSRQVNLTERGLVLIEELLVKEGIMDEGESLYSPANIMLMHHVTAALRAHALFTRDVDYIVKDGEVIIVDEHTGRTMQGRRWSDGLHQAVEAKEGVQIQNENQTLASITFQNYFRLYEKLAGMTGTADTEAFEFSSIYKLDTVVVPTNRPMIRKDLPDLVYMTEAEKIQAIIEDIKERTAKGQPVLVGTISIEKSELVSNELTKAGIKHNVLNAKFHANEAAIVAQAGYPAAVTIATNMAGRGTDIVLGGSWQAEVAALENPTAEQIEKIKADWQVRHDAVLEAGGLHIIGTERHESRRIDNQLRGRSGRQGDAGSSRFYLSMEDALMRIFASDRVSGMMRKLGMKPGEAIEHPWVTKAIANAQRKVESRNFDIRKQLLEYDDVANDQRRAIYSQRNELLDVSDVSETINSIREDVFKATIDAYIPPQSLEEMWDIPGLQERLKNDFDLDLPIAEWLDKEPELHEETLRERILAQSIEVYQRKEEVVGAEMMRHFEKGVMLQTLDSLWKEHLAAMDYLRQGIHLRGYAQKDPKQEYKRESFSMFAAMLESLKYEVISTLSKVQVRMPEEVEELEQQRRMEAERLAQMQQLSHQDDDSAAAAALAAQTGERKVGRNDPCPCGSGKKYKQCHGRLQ

[2] = target: T1, Ubiquitin-activating enzyme e1, putative (Leishmania donovani (strain BPK282A1)) (UniProt E9BSI1); test: Leishmania donovani Ubiquitin Activating Enzyme (LdE1); type: functional; conditions: 30 µM
T1 sequence (whole entry): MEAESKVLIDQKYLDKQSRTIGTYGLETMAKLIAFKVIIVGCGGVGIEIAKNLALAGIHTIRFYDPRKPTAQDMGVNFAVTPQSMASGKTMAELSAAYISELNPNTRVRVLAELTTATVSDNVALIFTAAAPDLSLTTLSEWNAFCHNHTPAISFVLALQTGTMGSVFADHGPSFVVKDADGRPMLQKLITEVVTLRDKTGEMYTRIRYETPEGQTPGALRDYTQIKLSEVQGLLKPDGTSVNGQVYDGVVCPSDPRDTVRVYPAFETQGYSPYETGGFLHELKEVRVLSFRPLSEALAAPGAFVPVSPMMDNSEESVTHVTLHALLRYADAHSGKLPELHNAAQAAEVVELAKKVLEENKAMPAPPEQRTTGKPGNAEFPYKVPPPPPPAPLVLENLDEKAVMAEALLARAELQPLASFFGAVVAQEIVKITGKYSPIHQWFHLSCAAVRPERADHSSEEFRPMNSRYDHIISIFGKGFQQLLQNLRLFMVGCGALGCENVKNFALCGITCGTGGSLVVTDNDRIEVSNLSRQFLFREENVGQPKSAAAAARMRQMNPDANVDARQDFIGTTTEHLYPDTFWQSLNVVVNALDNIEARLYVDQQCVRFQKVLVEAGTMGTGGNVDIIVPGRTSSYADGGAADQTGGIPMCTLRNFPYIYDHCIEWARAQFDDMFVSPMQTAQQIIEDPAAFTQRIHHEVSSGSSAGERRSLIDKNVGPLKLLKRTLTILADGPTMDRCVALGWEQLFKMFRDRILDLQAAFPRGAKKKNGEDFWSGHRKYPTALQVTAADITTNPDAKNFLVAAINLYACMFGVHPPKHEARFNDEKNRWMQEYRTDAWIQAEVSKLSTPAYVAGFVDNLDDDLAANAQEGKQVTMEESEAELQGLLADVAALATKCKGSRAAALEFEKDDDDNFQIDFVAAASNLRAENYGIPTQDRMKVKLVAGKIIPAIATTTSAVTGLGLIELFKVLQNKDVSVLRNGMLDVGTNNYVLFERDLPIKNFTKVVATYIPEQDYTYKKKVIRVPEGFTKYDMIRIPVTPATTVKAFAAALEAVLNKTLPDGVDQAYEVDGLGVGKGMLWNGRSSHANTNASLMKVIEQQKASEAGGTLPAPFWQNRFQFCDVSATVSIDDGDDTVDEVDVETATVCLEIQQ

[3] = target: T2, Aspartate--tRNA(Asp/Asn) ligase (Mycobacterium tuberculosis (strain ATCC 25618 / H37Rv)) (UniProt P9WFW3); test: Assay for Asp RNA synthetase-1 from Mycobacterium tuberculosis; type: functional; conditions: 30 µM; note: in the data most compounds retested in dose-response had high values
T2 sequence (whole entry): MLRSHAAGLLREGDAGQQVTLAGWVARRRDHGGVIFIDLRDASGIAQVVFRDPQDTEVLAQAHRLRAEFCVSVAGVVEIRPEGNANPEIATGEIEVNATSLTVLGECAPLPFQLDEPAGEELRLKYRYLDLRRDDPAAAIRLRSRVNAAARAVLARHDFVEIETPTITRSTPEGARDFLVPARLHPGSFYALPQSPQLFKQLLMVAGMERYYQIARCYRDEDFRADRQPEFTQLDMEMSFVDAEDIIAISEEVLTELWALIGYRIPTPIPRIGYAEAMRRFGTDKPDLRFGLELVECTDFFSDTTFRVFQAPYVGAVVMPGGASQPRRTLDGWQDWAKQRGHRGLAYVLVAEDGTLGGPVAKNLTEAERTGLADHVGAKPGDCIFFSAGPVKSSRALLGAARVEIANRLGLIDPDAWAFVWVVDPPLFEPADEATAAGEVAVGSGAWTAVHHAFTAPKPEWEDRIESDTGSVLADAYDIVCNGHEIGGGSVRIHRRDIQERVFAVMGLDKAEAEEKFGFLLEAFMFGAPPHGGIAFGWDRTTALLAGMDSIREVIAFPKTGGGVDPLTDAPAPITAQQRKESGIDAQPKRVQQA

[4] = target: AMP-activated protein kinase, AMPK (Homo sapiens) (UniProt P54646+O43741+P54619+Q9UGJ0+Q9Y478+Q13131+Q9UGI9); test: AMP-dependent Kinase enzyme assay. An in vitro enzyme assay that detects ADP turnover that is directly proportional to AMPK activity. This uses naive AMPK that is activated during the assay with MK-8722; type: functional; conditions: 30 µM
[5] = target: Sialic acid-binding Ig-like lectin 9 (Homo sapiens) (UniProt Q9Y336); test: Hs-Siglec9 ALPHAscreen SOP 20170721; conditions: 10 µM
Sequence of Sialic acid-binding Ig-like lectin 9 (Homo sapiens) (Q9Y336 whole entry): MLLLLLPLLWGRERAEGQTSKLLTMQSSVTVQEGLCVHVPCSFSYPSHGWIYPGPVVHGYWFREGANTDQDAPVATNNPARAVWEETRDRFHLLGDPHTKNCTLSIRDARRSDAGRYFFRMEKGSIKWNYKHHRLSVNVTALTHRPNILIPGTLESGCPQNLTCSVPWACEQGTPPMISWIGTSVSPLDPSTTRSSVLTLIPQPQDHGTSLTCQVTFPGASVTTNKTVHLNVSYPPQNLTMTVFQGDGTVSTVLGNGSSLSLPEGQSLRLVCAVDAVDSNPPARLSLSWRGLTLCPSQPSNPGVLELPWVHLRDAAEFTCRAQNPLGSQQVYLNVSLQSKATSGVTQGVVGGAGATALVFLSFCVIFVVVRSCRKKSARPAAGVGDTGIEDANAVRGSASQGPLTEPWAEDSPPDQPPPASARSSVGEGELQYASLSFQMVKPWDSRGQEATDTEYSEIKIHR

Trypanosoma cruzi = test: Trypanosoma cruzi phosphomannomutase and mannose-1-phosphate guanylyltransferase assay; type: functional; conditions: 10 µM
[6] = target: T3, Arginase-2, mitochondrial (Homo sapiens) (UniProt P78540); test: in vitro enzyme assay to detect the production of urea directly proportional to the activity of Arginase II; type: functional; conditions: 33.3 µM; note: in the data most compounds retested in dose-response had high values
T3 sequence (whole entry): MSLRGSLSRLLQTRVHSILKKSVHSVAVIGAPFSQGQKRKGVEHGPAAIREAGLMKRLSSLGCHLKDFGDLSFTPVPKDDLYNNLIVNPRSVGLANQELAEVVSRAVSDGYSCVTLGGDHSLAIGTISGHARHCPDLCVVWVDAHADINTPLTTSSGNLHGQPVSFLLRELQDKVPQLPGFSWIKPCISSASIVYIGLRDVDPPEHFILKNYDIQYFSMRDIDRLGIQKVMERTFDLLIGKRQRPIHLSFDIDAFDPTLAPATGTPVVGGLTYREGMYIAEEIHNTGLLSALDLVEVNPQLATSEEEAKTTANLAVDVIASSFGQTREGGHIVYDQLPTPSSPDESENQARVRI

[7] = target: T4, Proteasome subunit beta (Trypanosoma cruzi) (UniProt O96673); test: Trypanosoma cruzi proteasome chymotrypsin-like activity (TcProtChymo) assay.; note: in the data most compounds retested in dose-response had high values; type: functional; conditions: 9.37 µM
T4 sequence (whole entry): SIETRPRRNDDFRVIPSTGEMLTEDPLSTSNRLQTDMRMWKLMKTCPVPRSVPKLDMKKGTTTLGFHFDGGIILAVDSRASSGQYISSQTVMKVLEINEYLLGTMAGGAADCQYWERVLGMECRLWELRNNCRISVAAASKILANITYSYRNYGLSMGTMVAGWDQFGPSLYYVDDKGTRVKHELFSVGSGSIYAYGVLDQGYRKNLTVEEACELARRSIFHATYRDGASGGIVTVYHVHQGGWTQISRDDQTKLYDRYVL

Homo sapiens = species on record: Homo sapiens; test: To identify inhibition of the IFN signalling (Jak-Stat) pathway via expression of an eGFP reporter gene under the control of an IFN-stimulated response element (ISRE) containing MxA promoter.; type: functional; conditions: 30 µM
[8] = target: Shiga toxin 2 (Escherichia coli O157:H7) (UniProt P09385+P09386); test: E. coli 0.157:H7 Shiga Toxin SOP - stx2 screening assay; type: functional; conditions: 30 µM
[9] = target: T5, Tyrosyl-tRNA synthetase, putative (Trypanosoma cruzi (strain CL Brener)) (UniProt Q4DSP6); test: Trypanosoma cruzi tyrosyl tRNA synthetase (TcYRS) _High Tyrosine SOP; type: functional; conditions: 30 µM; note: in the data most compounds retested in dose-response had high values
T5 sequence (whole entry): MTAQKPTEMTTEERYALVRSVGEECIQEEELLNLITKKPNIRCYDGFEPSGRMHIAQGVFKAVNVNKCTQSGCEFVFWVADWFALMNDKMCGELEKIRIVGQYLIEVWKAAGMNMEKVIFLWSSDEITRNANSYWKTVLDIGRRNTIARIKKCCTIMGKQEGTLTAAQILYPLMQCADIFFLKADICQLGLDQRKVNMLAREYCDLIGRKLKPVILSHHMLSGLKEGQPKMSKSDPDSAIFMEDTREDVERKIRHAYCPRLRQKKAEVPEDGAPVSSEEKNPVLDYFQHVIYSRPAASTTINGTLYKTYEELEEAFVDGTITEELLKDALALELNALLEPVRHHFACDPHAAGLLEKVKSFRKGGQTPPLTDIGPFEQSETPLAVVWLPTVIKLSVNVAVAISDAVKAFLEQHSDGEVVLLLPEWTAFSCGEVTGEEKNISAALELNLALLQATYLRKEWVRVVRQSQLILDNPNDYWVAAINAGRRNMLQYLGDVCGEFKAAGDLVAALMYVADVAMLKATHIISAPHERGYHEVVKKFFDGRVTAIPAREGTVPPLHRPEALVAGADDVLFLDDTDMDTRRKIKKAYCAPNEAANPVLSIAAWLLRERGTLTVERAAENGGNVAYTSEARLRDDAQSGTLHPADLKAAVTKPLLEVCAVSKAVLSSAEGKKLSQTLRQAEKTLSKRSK

[10] = target: T5, Tyrosyl-tRNA synthetase, putative (Trypanosoma cruzi (strain CL Brener)); test: Trypanosoma cruzi tyrosyl tRNA synthetase (TcYRS) SOP; type: functional; conditions: 30 µM
[11] = target: Chromo domain-containing protein 1 (Saccharomyces cerevisiae (strain ATCC 204508 / S288c) (Baker's yeast)) (UniProt P32657); test: ScCHD-1 Enzyme Inhibition Assay; type: functional; conditions: 30 µM; note: in the data most compounds retested in dose-response had high values
Sequence of Chromo domain-containing protein 1 (Saccharomyces cerevisiae (strain ATCC 204508 / S288c) (Baker's yeast)) (P32657 whole entry, the tested form may be a part): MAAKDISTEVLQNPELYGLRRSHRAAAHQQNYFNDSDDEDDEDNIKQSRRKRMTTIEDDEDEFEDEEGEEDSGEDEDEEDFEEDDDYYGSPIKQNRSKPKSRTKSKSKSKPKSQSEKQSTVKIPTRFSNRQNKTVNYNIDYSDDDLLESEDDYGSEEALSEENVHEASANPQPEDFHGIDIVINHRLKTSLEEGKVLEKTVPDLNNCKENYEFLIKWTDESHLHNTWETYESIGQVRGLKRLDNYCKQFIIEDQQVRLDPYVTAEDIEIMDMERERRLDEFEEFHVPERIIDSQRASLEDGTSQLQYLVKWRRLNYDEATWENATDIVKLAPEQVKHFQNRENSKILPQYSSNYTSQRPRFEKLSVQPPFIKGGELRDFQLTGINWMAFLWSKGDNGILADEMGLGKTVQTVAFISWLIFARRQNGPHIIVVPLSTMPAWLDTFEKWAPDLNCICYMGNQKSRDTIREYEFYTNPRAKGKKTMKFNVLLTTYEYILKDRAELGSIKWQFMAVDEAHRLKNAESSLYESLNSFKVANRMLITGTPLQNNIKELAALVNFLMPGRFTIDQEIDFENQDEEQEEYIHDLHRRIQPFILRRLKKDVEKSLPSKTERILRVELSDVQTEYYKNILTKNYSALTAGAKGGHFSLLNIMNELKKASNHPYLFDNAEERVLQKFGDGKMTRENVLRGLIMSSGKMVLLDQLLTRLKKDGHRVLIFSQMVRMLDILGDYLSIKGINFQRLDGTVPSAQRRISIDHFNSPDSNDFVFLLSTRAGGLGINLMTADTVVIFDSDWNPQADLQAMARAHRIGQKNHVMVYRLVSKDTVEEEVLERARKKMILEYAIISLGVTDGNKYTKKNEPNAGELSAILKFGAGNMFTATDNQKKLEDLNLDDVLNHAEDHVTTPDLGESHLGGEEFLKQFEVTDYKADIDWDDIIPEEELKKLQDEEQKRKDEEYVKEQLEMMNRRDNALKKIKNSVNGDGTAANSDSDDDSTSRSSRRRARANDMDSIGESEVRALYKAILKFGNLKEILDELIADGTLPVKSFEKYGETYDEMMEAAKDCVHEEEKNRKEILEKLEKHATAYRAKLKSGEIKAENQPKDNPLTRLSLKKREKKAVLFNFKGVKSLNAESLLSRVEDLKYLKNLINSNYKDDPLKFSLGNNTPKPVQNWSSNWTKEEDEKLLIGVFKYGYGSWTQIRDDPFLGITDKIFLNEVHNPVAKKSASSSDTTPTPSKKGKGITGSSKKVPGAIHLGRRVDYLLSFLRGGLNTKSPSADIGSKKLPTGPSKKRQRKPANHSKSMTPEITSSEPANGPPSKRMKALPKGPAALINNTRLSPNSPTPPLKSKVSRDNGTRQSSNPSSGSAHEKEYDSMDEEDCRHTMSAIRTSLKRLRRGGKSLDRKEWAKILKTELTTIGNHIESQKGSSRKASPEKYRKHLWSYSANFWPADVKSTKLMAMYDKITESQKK

Compound | Percent Effect [1] [%] | Percent Effect [2] [%] | Percent Effect [3] [%] | Percent Effect [4] [%] | Percent Effect [5] [%] | Percent Effect (Trypanosoma cruzi) [%] | Percent Effect [6] [%] | Percent Effect [7] [%] | Percent Effect (Homo sapiens) [%] | Percent Effect [8] [%] | Percent Effect [9] [%] | Percent Effect [10] [%] | Percent Effect [11] [%]
O=C1CC[C@@H]2[C@@H](CCN2Cc2ccncc2)N1c1ccccc1 | -3.22 | -8 | 0.204 | -13.7 | 8.87 | -2.7 | 0.896 | 11.1 | -5.31 | -8.6 | 5.21 | 7.5 | -2.91
c1cncc(OC[C@@H]2CC[C@H]3[C@H](CCN3Cc3cccs3)O2)c1 | -2.2 | 5.33 | -2.1 | 4.9 | -3.46 | -2.56 | 2.1 | -0.969 | -0.872 | -5.68 | 2.13 | 8.97 | 2.16
Cc1ncsc1CN1CC[C@H]2C[C@H](c3ccncn3)O[C@@H]2C1 | 1.18 | 10.4 | 1.35 | 2.98 | -6.01 | -9.57 | 0.645 | 9.4 | 24.2 | 0.203 | 1.06 | 6.41 | -5.8
COC[C@@H]1CCC[C@]12CN(Cc1cccc(C)n1)CCO2 | 2.73 | 4 | 3.92 | 0.13 | -3.4 | -8.45 | 0.528 | 15.3 | 9.81 | -43.1 | 2.12 | 2.56 | -8.43
c1ccc(CN2C[C@@H]3CCCO[C@@H]3[C@H](Nc3ccccn3)C2)nc1 | -6.38 | 5.41 | 3.79 | -2.17 | 3.76 | 0.88 | 3.23 | 8.15 | -12.7 | 8.28 | 6.45 | 16.1 | -2.77
c1cc(CO[C@@H]2CC[C@H]3[C@H]2OCCN3Cc2ccoc2)ccn1 | -1.76 | 13.5 | 9.49 | 9.36 | -7.31 | -1.66 | 2.23 | 27.1 | 33.2 | 1.68 | 1.08 | 10.3 | 1.36
CCN1CCC2(COCc3cnc(-c4cccnc4)nc32)C1 (stereo not given) | -4.12 | 10.8 | 3.74 | 3.75 | 1 | -2.44 | -4.78 | 19.9 | 5.19 | 8.79 | 3.24 | 10.3 | 2.57
Cc1nc(C)c(CC(=O)N2C[C@@H]3CC[C@H](C2)N(CC2CCC2)C3)c(=O)[nH]1 | -2.23 | 18.9 | -2.78 | -35.4 | 21.6 | 4.2 | 16.1 | 16.2 | -15.8 | 5.33 | 4.3 | 18.5 | -11.7
COCCN1CCC2(CCCN(c3ncccn3)C2)C1 (stereo not given) | -2.69 | 2.67 | -4.34 | 10.4 | 2.96 | -2.17 | 8.16 | 4.32 | -7.02 | -6.31 | -1.06 | -3.85 | -4.53
Cc1cccc(CN2C[C@@H]3CCCO[C@@H]3[C@H](NS(C)(=O)=O)C2)n1 | -4.89 | 21.3 | 4.75 | -6.76 | -3.19 | 5.99 | -50.4 | 11.1 | -3.89 | -20.3 | 7.29 | 25 | -7.06
O=C(c1cscn1)N1CCN2C[C@H](OCc3cccnc3)C[C@H]2C1 | 4.53 | 16 | 2.54 | 2.68 | -10.9 | -9.05 | 6.76 | 12.1 | 0.411 | -22.2 | 5.32 | 3.85 | 1.28
Cc1n[nH]c2c1C(c1ccsc1)SCC(=O)N2 (stereo not given) | 0.859 | 15.6 | 6.57 | 7.18 | -13.4 | -4.24 | 0.645 | 16 | 19.9 | 1.07 | 5.29 | 6.41 | -7.85
Cc1cc(CN2C[C@@H]3CCCO[C@@H]3[C@H](Nc3ccccn3)C2)no1 | -6.36 | 8.11 | 1.17 | 2.41 | 16.5 | 1.47 | 4.22 | 7.3 | 2.28 | 10.7 | 5.38 | 16.1 | -5.82
O=C(N[C@H]1CN[C@H]2CCCO[C@H]21)c1cscn1 | 1.11 | 21.9 | 4.92 | -4.2 | 5.27 | 0 | -1.6 | 18.6 | 4.9 | -0.964 | 7.29 | 13.6 | -4.35
c1cncc(N2CCCC3(CN(Cc4cccs4)CCO3)C2)c1 (stereo not given) | -4.82 | 8.11 | 1.48 | -14.4 | -11.3 | -4.2 | -1.59 | 8.12 | 29.1 | 1.28 | -1.08 | 5.13 | -3.66
COc1ncccc1CN1C[C@@H]2COC[C@]2(COCC2CC2)C1 | -2.06 | 1.33 | 0.116 | 0.466 | 5.34 | -9.23 | 24.5 | 14.4 | 2.6 | -25.1 | 6.35 | 2.56 | -9.86
CCc1ccc(CN2CCN(C)c3ncccc3C2)o1 | -8.73 | 1.3 | -0.259 |  | 15.1 | -1.27 | -3.24 | 7.68 | 6.96 | 1.33 | 3.68 | -5.13 | -4.2
